From PubChem BioAssay (NCATS)
Results filed as inconclusive are left out. Some structures have more than one record in an assay (separate samples or runs), and their calls can disagree. Activity calls are given as the source filed them. Unless noted, calls follow the shape of the dose curve; as a rule, active = well fitted curve in the direction sought with a large enough effect; inconclusive = small, poorly fitted or top-dose-only effect, or another doubt; inactive = no such curve, though single readings can be large; an effect the other way counts as inactive or inconclusive.

Tests used:
[1] = molecular target: M-phase phosphoprotein 8 (Homo sapiens) (UniProt Q99549); experiment: qHTS Validation Assay for Inhibitors for MPP8 Chromodomain Interactions with Methylated Histone Tails (AID 488949); also: nearly all actives have a fitted effect of over 55% in size; also: potency is read from the fitted curve at half-maximal effect
Method in brief: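 MPP8 (50 nM) was pre-bound to 50 nM biotinylated H3(1-18)K9me3 peptide in PBS pH 7.4 with 0.01% Tween-20. Compounds were then added for 30 min at room temperature, and complex disruption was read by AlphaScreen with streptavidin donor and nickel-chelate acceptor beads.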

[2] = molecular target: Transient receptor potential cation channel subfamily V member 1 (Homo sapiens) (UniProt Q8NER1); experiment: HTS Assay for Compounds that Act as Enhancers of the Vanilloid Receptor 1 (AID 488979); also: 0% is about no effect
Method in brief: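 TRPV1 cells loaded with Fluo-8 calcium dye; compound added and Ca2+ signal (ex 480/em 520 nm) followed 3 min, then capsaicin at EC20 added and read 2 more min to detect enhancement.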

[3] = molecular target: Thyrotropin receptor (Homo sapiens) (UniProt P16473); experiment: qHTS Assay for Antagonists of the Thyroid Stimulating Hormone Receptor (AID 488980); also: series mostly up to about 58 µM; 0% is about no effect
Sequence of Thyrotropin receptor (Homo sapiens) (P16473 whole entry, looked up): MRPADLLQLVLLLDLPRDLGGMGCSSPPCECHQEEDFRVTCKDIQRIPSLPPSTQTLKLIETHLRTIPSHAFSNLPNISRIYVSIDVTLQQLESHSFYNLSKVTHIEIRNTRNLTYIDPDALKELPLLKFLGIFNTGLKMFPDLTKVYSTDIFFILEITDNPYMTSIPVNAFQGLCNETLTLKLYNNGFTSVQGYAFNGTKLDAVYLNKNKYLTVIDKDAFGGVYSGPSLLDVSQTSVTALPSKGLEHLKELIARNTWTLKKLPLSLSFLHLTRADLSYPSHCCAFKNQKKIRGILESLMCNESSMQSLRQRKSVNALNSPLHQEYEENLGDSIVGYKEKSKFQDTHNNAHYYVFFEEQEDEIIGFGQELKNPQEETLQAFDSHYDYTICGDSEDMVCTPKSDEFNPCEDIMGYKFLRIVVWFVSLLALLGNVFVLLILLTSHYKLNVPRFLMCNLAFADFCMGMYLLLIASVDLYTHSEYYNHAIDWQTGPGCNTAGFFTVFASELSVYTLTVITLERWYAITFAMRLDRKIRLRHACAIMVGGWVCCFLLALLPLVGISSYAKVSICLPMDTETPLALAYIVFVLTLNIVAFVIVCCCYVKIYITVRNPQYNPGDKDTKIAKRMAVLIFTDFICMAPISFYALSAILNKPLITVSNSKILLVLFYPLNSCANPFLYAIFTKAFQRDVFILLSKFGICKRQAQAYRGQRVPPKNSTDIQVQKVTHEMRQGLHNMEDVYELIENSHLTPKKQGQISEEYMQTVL
Method in brief: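 TSHR-transfected HEK293 cells (2000/well) in HEPES-buffered HBSS with 70 uM RO 20-1724 were stimulated with 4 nM TSH (EC80, final) in the presence of compound. cAMP was measured by HTRF competition after lysis and 30 min at RT.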

[4] = molecular target: ATP-dependent 6-phosphofructokinase (Trypanosoma brucei brucei) (UniProt O15648); experiment: qHTS Assay to Find Inhibitors of T. brucei phosphofructokinase: hit validation (AID 492961);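 also: luminescence reports ADP formed as PFK phosphorylates fructose-6-phosphate with ATP; series mostly up to about 51 µM; % is scaled to controls: 0 for no effect and ±100 for the full control effect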
Method in brief: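 Inhibition of parasite PFK is measured as reduced ADP formation, quantified via luciferase after ATP depletion. Assay used 0.1 mM ATP, 0.5 mM F6P, 1.25 nM enzyme, 45 min incubation.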

[5] = molecular target: Thyrotropin-releasing hormone receptor (Homo sapiens) (UniProt P34981); experiment: qHTS for Small Molecule Agonists and Allosteric Enhancers of Human TRH Receptor: Validation Screen for Agonists (AID 493127;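 active = calcium activation more than 3 SD above the typical response in the agonist read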;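 also: intracellular calcium rise by fluo-8 fluorescence before TRH EC20 addition; 0% is about no effect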); details: TRH receptor agonist cell assay; at 2 µM; stronger effect = higher value
Sequence of Thyrotropin-releasing hormone receptor (Homo sapiens) (P34981 whole entry, looked up): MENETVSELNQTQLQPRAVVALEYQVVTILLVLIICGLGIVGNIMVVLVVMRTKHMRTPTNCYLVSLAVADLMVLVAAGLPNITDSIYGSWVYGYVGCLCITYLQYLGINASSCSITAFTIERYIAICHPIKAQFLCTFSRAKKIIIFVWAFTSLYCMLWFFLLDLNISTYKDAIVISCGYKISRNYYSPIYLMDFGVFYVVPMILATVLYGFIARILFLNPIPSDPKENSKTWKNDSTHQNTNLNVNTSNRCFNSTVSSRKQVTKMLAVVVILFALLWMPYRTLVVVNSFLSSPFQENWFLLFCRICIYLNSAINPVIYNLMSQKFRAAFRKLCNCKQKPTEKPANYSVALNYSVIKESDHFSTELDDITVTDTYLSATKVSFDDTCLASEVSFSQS
Method in brief: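 Compound-evoked intracellular calcium release in fluo-8-loaded TRHR cells, read kinetically on FDSS (Ex 480/Em 530, 1 s/cycle) after 23 nL pintool transfer. Agonist phase preceded 10 nM TRH EC20 addition.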

[6] = molecular target: Galactokinase (Homo sapiens) (UniProt P51570); experiment: qHTS Validation Assay for Inhibitors of Human Galactokinase (GALK) (AID 493189); also: 0% is about no effect
Sequence of Galactokinase (Homo sapiens) (P51570 whole entry, looked up): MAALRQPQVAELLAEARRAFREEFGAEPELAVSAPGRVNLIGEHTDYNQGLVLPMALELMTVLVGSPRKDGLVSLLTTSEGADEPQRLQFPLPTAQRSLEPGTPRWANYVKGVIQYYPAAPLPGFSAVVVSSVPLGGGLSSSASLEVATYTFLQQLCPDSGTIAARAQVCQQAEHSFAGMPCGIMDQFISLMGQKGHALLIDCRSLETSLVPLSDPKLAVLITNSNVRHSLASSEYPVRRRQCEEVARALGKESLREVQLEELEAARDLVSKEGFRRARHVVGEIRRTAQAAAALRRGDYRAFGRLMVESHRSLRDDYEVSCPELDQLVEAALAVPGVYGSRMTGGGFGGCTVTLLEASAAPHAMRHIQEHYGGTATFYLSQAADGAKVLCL
Method in brief: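 GALK (5 nM) with 35 uM ATP and 100 uM galactose in HEPES pH 8.0 with MgCl2, NaCl, DTT and BSA. Reaction ran 1 h at room temperature. Residual ATP read by Kinase-Glo Plus luminescence.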

[7] = Validation screen for small molecules that induce DNA re-replication in SW480 colon adenocarcinoma cells (AID 504364); also: 0% is about no effect
Method in brief: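 Image-based DNA content read-out: Hoechst stain 40 min, total nuclear fluorescence intensity (ex 405 nm, em 500-530 nm) after 48 h compound exposure of 250 SW480 cells/well at 37 C, 5% CO2, versus DMSO vehicle.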

[8] = molecular target: Chromobox protein homolog 1 (Homo sapiens) (UniProt P83916); experiment: qHTS Validation Assay for Inhibitors of HP1-beta Chromodomain Interactions with Methylated Histone Tails (AID 488953); also: nearly all actives have a fitted effect of over 50% in size; also: potency is read from the fitted curve at half-maximal effect
Sequence of Chromobox protein homolog 1 (Homo sapiens) (P83916 whole entry, looked up): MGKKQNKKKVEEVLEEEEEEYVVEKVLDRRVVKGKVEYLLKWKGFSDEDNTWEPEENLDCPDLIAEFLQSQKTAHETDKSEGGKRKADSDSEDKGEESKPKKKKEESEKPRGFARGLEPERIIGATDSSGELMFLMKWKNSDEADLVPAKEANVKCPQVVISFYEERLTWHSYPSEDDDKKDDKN
Method in brief: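 AlphaScreen proximity signal from streptavidin donor and nickel chelate acceptor beads (final 10 ug/mL) after 30 min dark incubation. Compounds had 30 min at room temperature with preformed complex of 50 nM HP1-beta and 50 nM b-H3(1-18)K9me3 in PBS pH 7.4 with 0.01% Tween-20.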

[9] = molecular target: Methanococcus maripaludis chaperonin (MmCpn) (UniProt Q6LX38); experiment: High-Throughput Screening for Modulators of Cytosolic Chaperonin Activity: MmCpn Primary Screen (AID 488978);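 also: 50 nM MmCpn enzyme hydrolysing 30 µM ATP at 37 °C; 0% is about no effect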
Sequence of Methanococcus maripaludis chaperonin (MmCpn) (Q6LX38 1-543): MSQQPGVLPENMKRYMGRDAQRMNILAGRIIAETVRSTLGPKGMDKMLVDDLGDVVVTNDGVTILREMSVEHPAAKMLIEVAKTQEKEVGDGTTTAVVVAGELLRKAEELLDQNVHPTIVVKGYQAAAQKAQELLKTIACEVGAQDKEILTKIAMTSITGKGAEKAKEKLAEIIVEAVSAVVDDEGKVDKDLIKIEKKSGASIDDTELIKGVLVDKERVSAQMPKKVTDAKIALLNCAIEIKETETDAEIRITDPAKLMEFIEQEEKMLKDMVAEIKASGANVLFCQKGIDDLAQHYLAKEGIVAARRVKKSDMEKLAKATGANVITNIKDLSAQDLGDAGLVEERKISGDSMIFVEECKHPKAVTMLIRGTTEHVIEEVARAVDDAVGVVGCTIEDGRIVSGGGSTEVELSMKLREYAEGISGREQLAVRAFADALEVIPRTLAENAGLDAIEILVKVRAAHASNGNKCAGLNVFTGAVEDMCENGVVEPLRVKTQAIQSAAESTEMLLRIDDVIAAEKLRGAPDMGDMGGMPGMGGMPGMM
Method in brief: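 MmCpn at 50 nM final was preincubated 5 min at RT with compound. ATP was then added at 30 uM final for 10 min at 37 C. ADP formed was detected by Transcreener HTRF (665/590 nm).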

[10] = molecular target: D(1A) dopamine receptor (Homo sapiens) (UniProt P21728); experiment: HTS Assay for Allosteric Agonists of the Human D1 Dopamine Receptor: Primary Screen for Potentiators (AID 488982); also: 0% is about no effect
Sequence of D(1A) dopamine receptor (Homo sapiens) (P21728 whole entry, looked up): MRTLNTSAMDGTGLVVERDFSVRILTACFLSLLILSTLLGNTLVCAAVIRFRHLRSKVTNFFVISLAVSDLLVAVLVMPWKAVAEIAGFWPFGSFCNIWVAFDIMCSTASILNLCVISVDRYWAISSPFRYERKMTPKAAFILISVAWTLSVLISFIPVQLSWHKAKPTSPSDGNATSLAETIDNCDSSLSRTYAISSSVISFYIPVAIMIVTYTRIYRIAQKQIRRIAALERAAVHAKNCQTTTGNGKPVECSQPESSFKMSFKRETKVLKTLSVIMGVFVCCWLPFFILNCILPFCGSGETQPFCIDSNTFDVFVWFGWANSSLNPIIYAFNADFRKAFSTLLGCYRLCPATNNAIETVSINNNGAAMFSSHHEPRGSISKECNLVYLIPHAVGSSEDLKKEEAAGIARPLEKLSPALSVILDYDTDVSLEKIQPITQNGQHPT
Method in brief: (§1)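 Tetracycline-induced HEK293 Trex D1 cells with forced coupling to calcium, loaded with no-wash calcium dye; kinetic fluorescence read 180 s after compound addition for agonism, then a further 180 s after an EC20 dopamine challenge for potentiation.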

[11] = Validation screen for small molecules that induce genotoxicity in human embryonic kidney (HEK293T) cells expressing luciferase-tagged ELG1 (AID 493106); also: 0% is about no effect
Method in brief: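 ELG1-luciferase reporter readout (ONE-Glo, 30 min, room temperature) after 16 hr compound treatment at 37 °C of HEK293T cells at 2,000 per well. Rising luminescence flags genotoxic stress.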

[12] = molecular target: ATPase family AAA domain-containing protein 5 (Homo sapiens) (UniProt Q96QE3); experiment: Validation screen for small molecules that inhibit ELG1-dependent DNA repair in human embryonic kidney (HEK293T) cells expressing luciferase-tagged ELG1 (AID 493107);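 also: series mostly up to about 46 µM; % is scaled to controls: 0 for no effect and ±100 for the full control effect; inhibitors lower the ELG1-luciferase luminescence signal; nearly all actives have a fitted effect of over 70% in size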
Sequence of ATPase family AAA domain-containing protein 5 (Homo sapiens) (Q96QE3 whole entry, looked up, the tested form may be a part): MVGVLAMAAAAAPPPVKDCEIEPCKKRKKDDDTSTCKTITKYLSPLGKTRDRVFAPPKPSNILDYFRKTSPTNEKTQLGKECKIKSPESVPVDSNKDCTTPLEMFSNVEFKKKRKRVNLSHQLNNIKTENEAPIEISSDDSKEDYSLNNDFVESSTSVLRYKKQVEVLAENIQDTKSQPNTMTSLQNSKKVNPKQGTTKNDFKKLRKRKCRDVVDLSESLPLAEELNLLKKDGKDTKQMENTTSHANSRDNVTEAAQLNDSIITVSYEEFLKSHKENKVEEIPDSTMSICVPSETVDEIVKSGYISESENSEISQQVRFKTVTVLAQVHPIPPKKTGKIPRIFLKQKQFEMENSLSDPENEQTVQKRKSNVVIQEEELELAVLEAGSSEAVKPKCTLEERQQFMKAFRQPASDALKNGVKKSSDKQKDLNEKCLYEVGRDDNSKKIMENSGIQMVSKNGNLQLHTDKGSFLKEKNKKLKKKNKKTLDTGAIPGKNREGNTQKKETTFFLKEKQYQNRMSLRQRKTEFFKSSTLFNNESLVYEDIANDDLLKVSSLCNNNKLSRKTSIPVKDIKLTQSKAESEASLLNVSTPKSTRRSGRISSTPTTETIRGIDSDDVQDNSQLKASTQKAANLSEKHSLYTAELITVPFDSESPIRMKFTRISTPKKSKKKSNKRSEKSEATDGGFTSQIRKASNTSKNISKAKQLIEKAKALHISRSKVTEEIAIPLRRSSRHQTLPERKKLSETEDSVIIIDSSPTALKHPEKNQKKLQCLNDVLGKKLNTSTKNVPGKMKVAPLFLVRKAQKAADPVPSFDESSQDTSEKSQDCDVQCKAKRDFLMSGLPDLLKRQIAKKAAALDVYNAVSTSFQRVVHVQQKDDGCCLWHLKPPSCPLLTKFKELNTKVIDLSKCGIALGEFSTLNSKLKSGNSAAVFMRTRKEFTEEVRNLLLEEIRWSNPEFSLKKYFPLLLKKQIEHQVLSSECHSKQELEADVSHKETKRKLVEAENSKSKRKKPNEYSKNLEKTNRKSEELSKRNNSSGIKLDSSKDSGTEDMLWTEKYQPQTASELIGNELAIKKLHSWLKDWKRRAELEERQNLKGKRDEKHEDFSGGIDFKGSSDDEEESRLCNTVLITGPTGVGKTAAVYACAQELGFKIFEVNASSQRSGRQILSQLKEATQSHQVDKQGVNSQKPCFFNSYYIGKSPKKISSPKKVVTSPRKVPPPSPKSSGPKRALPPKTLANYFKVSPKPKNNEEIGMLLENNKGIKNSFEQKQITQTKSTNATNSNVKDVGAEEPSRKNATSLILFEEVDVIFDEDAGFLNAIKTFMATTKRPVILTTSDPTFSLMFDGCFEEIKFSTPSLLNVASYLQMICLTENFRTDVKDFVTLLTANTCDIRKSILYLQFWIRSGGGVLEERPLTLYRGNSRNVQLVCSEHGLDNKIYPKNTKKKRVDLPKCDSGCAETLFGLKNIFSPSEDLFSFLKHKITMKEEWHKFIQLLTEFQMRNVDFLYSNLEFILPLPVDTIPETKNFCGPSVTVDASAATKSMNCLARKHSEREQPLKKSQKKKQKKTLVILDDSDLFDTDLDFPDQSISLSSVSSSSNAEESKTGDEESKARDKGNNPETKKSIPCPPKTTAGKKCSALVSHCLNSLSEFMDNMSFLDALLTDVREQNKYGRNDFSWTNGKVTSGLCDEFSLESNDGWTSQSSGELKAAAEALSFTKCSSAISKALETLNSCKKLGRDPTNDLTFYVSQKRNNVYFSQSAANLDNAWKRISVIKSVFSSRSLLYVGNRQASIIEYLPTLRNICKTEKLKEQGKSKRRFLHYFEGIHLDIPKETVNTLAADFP
Method in brief: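 Luciferase read-out, ONE-Glo, 30 min at room temperature, follows 16 h co-exposure at 37 C of compound and the DNA-damaging agent 5-fluorouridine. Cells: HEK293T with ELG1-luciferase fusion, 2,000 per well, DMSO as vehicle.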

[13] = Nrf2 qHTS screen for inhibitors: Validation (AID 493153; active = well fitted inhibition curve with a large enough effect in the main read-out, with a control signal flat, not every such curve was filed as active); details: Potency: luciferase luminescence; viability change: measured here: cytotoxicity max response
Method in brief: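 Concentration-response on A549 ARE_Fluc reporter cells exposed 18-24 h at 37 C, 5% CO2. Cytotoxicity read first by CellTiter-Fluor fluorescence (Ex 405/Em 525), then Nrf2 inhibition by BugLite luminescence after 15 min.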

[14] = qHTS for Inhibitors of Cell Surface uPA Generation: Validation Assay (AID 493164);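 also: RAW 264.7 macrophage cells exposed to compound for 18 h; 0% is about no effect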
Method in brief: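 ATP-Lite luminescence read-out: ATP remains high when uPA activity-dependent LF translocation into the cytoplasm is blocked. RAW 264.7 cells, 18 h compound exposure at 37 C; 7-point titration, 2.45 nM to 38.3 uM final.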

[15] = molecular target: Peptidyl-prolyl cis-trans isomerase NIMA-interacting 1 (Homo sapiens) (UniProt Q13526); experiment: qHTS Validation Assay to Find Inhibitors of Pin1 (AID 504536; active = well fitted inhibition curve with a large enough effect in the polarisation, with a control signal flat, not every such curve was filed as active; the % refers to the polarisation;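 also: 0% = full Pin1 enzyme wells and -100% = no-enzyme wells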)
Method in brief: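 Fluorescence polarization competition: compounds (titration) displace HiFluor-488-labeled Pin1-1b peptide from Pin1 (0.3 uM final) in pH 7.5 HEPES buffer with DTT, 10 min at room temperature; %Activity normalized to no-enzyme wells, curves fitted.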

[16] = molecular target: Phosphoglycerate kinase, glycosomal (Trypanosoma brucei brucei) (UniProt P07378); experiment: qHTS Validation Assay to Find Inhibitors of Phosphoglycerate Kinase (AID 504547);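 also: control wells lack PGK and mark full inhibition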
Sequence of Phosphoglycerate kinase, glycosomal (Trypanosoma brucei brucei) (P07378 whole entry, looked up): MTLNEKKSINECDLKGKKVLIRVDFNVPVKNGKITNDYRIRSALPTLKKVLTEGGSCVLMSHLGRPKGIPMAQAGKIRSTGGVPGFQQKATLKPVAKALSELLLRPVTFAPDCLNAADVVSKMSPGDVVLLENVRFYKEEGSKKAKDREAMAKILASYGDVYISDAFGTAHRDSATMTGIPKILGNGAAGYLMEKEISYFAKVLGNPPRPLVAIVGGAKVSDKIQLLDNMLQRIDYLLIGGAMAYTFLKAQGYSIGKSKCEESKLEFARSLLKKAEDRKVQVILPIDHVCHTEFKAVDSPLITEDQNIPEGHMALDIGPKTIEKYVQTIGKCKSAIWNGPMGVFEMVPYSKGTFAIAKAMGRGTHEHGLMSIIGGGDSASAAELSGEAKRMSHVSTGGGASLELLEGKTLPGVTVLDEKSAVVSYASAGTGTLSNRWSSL
Method in brief: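 Compounds are pinned into the substrate/PGK mixture, and GAPDH (100nM final) is added to start the reaction by producing 1,3-BPG. After 60 minutes at room temperature, Kinase-Glo Plus is added and luminescence is measured 10 minutes later.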

[17] = molecular target: D(1A) dopamine receptor (Homo sapiens) (UniProt P21728); experiment: HTS Assay for Allosteric Agonists of the Human D1 Dopamine Receptor: Primary Screen for Antagonists (AID 488983);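 also: calcium flux response to an EC80 dopamine challenge measured with no-wash dye; nearly all actives have a fitted effect of over 65% in size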; also: potency is read from the fitted curve at half-maximal effect
Method in brief: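 Calcium-flux read-out in inducible HEK293 T-REx cells expressing D1, dye-loaded 30–90 min at room temperature. Kinetic reads: 180 s after compound (agonist phase), then 180 s after an EC80 dopamine challenge.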

[18] = molecular target: D(1A) dopamine receptor (Homo sapiens) (UniProt P21728); experiment: HTS Assay for Allosteric Agonists of the Human D1 Dopamine Receptor: Primary Screen for Agonists (AID 488981); also: 0% is about no effect
Method in brief: as §1

[19] = molecular target: Tyrosyl-DNA phosphodiesterase 1 (Homo sapiens) (UniProt Q9NUW8); experiment: Confirmation Assay for Inhibitors of Tyrosyl-DNA Phosphodiesterase (TDP1) (AID 489007); details: recombinant human TDP1 enzymatic activity, dose-response; also: potency is read from the fitted curve at half-maximal effect; nearly all actives have a fitted effect of over 40% in size
Method in brief: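 AlphaScreen assay of tyrosine-FITC cleavage from a biotinylated DNA substrate (15 nM) by E. coli-expressed human Tdp1 (1 nM). Sequence: compound preincubation 15 min, reaction 5 min, bead detection 10 min, all at room temperature. No-enzyme wells give maximum signal.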

N#CC(C#N)=Cc1cc(O)c(O)c(O)c1
active: Potency [1] 39.8 µM
inactive: outcome [2] | outcome [3] | Potency [4] | activation [5] 0.188% | outcome [6]

CNC(=O)OCC[N+](C)(C)C
inactive: Potency [1] | outcome [2] | Potency [4] | activation [5] -0.438% | outcome [6] | Potency [7]

CCCN1CCc2cccc3c2[C@H]1Cc1ccc(O)c(O)c1-3
0.172%: viability change [13]
active: Potency [8] 70.8 µM
inactive: outcome [9] | Potency [10] | Potency [11] | Potency [12] | Potency [13] | outcome [14] | Potency [15] | Potency [16]

FC(F)OC(F)(F)C(F)Cl (stereo not drawn)
inactive: Potency [4]

CCn1cnc2c(Nc3cccc(Cl)c3)nc(N[C@@H]3CCCC[C@@H]3N)nc21
active: Potency [8] 39.8 µM
inactive: outcome [9] | outcome [3] | Potency [10] | Potency [17] | activation [5] 3.88% | outcome [6] | Potency [16]
39.8 µM (active) and inactive: Potency [1]

C[N+](C)(C)CCOC(=O)CBr
-12.9%: viability change [13]
inactive: Potency [1] | Potency [8] | outcome [9] | outcome [2] | Potency [18] | Potency [10] | Potency [17] | activation [5] 1.06% | Potency [13] | outcome [6] | Potency [7] | Potency [15] | Potency [16]

CCN(CC)C(=O)/C(Cl)=C(\C)OP(=O)(OC)OC
inactive: Potency [4]

OC(c1ccccc1)(c1ccccc1)C1CN2CCC1CC2 (stereo not drawn)
inactive: Potency [4]

CN1CCCC(=C(c2cccs2)c2cccs2)C1
inactive: Potency [4]

O=P(O)(O)C(Cl)(Cl)P(=O)(O)O
inactive: Potency [1] | outcome [2] | Potency [4] | activation [5] -0.25% | outcome [6] | Potency [7]

O=C1CCO1
inactive: Potency [4]

Cc1sc2ccccc2c1CC1=NCCN1
active: Potency [17] 10 µM
-0.892%: viability change [13]
inactive: Potency [1] | outcome [9] | outcome [2] | outcome [3] | Potency [18] | Potency [10] | Potency [4] | Potency [11] | Potency [12] | activation [5] 1.12% | Potency [13] | outcome [14] | outcome [6] | Potency [7] | Potency [15] | Potency [16]

CCCC(=O)OC(C(Cl)(Cl)Cl)P(=O)(OC)OC (stereo not drawn)
inactive: Potency [4]

COC1=CC=C2[C@H]3Cc4ccc(OC)c5c4[C@@]2(CCN3C)[C@H]1O5
inactive: Potency [4]

ClC=C(Cl)Cl
inactive: Potency [4]

C[C@@H]1O[C@H](C[N+](C)(C)C)CS1
inactive: Potency [1] | Potency [8] | outcome [9] | outcome [2] | Potency [18] | Potency [10] | Potency [17] | Potency [11] | activation [5] 11.2% | Potency [13] | outcome [14] | outcome [6] | Potency [7] | Potency [15] | Potency [16]
8.63%: viability change [13]

NCC(O)c1cccc(O)c1 (stereo not drawn)
inactive: Potency [4]

C#CCN[C@H](C)Cc1ccccc1
inactive: Potency [1] | Potency [8] | outcome [9] | outcome [2] | Potency [18] | Potency [10] | Potency [17] | Potency [12] | activation [5] 1.31% | Potency [13] | outcome [6] | Potency [7] | Potency [15] | Potency [16]
0.263%: viability change [13]

[O]=[Cr](=[O])([OH])[O][Cr](=[O])(=[O])[OH]
active: Potency [19] 4.47 µM

CN1C2CCC1CC(OC(c1ccccc1)c1ccc(Cl)cc1)C2 (stereo not drawn)
inactive: activation [5] 8.88% | outcome [6] | Potency [7]
